A selection: hits, their analogues and other compounds. The true share with any hit is near 1.4%.
HTR5A inv ctr: inverse agonist of human HTR5A in OPRM1-OPRD1 counter-screen; P47898; HTR5A cell line, luminescence, inverse agonism; inhibition, % at 9.3 µM; 340,000 compounds, 0.083% hits; in the data active means inhibition mostly above about 23%, no sharp cut-off; inactive means mostly below about 18%;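 further: 0% = cells with DMSO and 100% = no-cell wells with DMSO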
Target sequence (P47898 whole entry, looked up): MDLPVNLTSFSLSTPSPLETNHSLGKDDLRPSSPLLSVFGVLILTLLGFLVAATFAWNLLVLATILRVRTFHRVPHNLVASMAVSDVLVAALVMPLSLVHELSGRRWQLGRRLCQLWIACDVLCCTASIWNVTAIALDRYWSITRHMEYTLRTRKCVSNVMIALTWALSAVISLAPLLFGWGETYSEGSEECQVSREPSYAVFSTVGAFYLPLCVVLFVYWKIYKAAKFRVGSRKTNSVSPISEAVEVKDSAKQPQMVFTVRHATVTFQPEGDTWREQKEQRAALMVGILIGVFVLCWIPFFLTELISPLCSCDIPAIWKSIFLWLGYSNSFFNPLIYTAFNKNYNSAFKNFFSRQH
MIN6 prolif: induces beta-cell replication in MIN6 cells; proliferation, % at 10 µM; AID 2380; 330,000 compounds, 0.29% hits; MIN6 cells proliferation, ATPlite luminescence, 48 h; cells starved in 0.2% serum; 100% = growth in 10% serum;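 active means compounds whose signal lies at least 3.5 SD above the mean of all wells on their plate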;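 further: 0% = DMSO-treated cells in low-serum medium and 100% = 10% serum control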
OPRM1-OPRD1 inv: inverse agonist of human OPRM1-OPRD1 heterodimerization; P35372+P41143; 340,000 compounds, 0.21% hits; cell-based MOR-DOR heterodimer luminescence, inverse agonism; inhibition, % at 9.3 µM; in the data active means inhibition above about 22%, passing the limit was not always enough;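 further: 0% = cells with DMSO and 100% = wells without cells with DMSO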
HTR5A ag ctr: HTR5A agonism, opioid heterodimer counter-screen. P47898. HTR5A agonist assay, luminescence, cell-based. activation, % at 9.3 µM. 340,000 compounds, 0.61% hits. AID 504692; in the data active means activation mostly above about 9.5%, no sharp cut-off; inactive means mostly below about 7.6%;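 further: 0% = cells with vehicle only and 100% = reference agonist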
pCIP destab: lowers stability of the mouse p/CIP coactivator protein. Q05BA5. F442A p/CIP-EGFP cells, EGFP fluorescence, 16 h. decrease of EGFP signal, % at 10 µM. 290,000 compounds, 0.01% hits. AID 1984;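 active means EGFP signal decrease of at least 30% at 10 µM or well 3 SD below plate mean, unless failing retest; inactive means the rest, including hits failing retest or dose response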
MOR-DOR ag: OPRM1-OPRD1 heterodimerization agonism; cells, luminescence; P35372+P41143; 340,000 compounds, 0.3% hits; activation, % at 9.3 µM; in the data active means activation above about 18%;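 further: 0% = vehicle-treated cells and 100% = reference agonist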
* = called active by the depositor.

`CC1(C)Cc2cccc(OCC(=O)OCC(=O)Nc3ccccc3)c2O1` gave HTR5A inv ctr -17, MIN6 prolif -1, OPRM1-OPRD1 inv 6, HTR5A ag ctr 6 and MOR-DOR ag -1.
Screening CC(C)(C)OC(=O)C[C@@H]1C/C=C\C[C@@H](CC(=O)N(CCO)Cc2ccccc2)C(=O)NC[C@H](c2ccccc2)OC1=O returned HTR5A inv ctr 24, MIN6 prolif -2, OPRM1-OPRD1 inv 4, HTR5A ag ctr 12* and MOR-DOR ag -1.
Screening CCOc1cc(/C=N/NC(=O)c2ccncc2)ccc1OC(=O)c1ccccc1 returned HTR5A inv ctr 8, MIN6 prolif 0, OPRM1-OPRD1 inv 12, HTR5A ag ctr 1, pCIP destab -57 and MOR-DOR ag -2.
For CC(C)CN1CCN(Cc2nc(C(C)C)cs2)CC1CCO (stereo unspecified) the results were HTR5A inv ctr -30, MIN6 prolif 0, OPRM1-OPRD1 inv 1, HTR5A ag ctr 11*, pCIP destab -10 and MOR-DOR ag 0.
Screening CSCCC(NC(=O)COc1ccccc1)C(=O)N(C)Cc1cccc(F)c1 (stereo unspecified) returned HTR5A inv ctr -10, MIN6 prolif 8, OPRM1-OPRD1 inv 2, HTR5A ag ctr 4 and MOR-DOR ag -1.
`Cn1c(=O)c([N+](=O)[O-])c(Cl)c2ccccc21` gave HTR5A inv ctr 13, OPRM1-OPRD1 inv 37*, HTR5A ag ctr -5, pCIP destab -8 and MOR-DOR ag -8.
For Cn1cnc(C(=O)NC2CCN(C(=O)OC(C)(C)C)CC2)c1C(=O)NC1CCN(C(=O)OC(C)(C)C)CC1 the results were HTR5A inv ctr 13, MIN6 prolif -1, OPRM1-OPRD1 inv 13, HTR5A ag ctr 0 and MOR-DOR ag -2.
For O=S(=O)(c1ccccc1)N1CCN(C(=S)NC2CCCC2)CC1 the results were HTR5A inv ctr -4, MIN6 prolif -4, OPRM1-OPRD1 inv 7, HTR5A ag ctr 2, pCIP destab -16 and MOR-DOR ag -2.
Screening CCN1C(=O)[C@H]2[C@H]3CN=C(SC)N3[C@@](C)(C(=O)OC)[C@H]2C1=O returned HTR5A inv ctr 4, OPRM1-OPRD1 inv 14, HTR5A ag ctr -1 and MOR-DOR ag -3.
Cc1cccc(C)c1NC(=O)c1nc(S(=O)(=O)Cc2ccccc2)ncc1Cl was read as HTR5A inv ctr 10, MIN6 prolif -7, OPRM1-OPRD1 inv 30, HTR5A ag ctr -3, pCIP destab -20 and MOR-DOR ag -6.
Cc1ccc(-c2csc(NC(=O)CSc3nnc4c(n3)[nH]c3ccccc34)n2)cc1 was read as HTR5A inv ctr -49, OPRM1-OPRD1 inv -28, HTR5A ag ctr 13*, pCIP destab -4 and MOR-DOR ag 5.
Screening O=c1oc2ccccc2c(NC2CCCCC2)c1NS(=O)(=O)c1ccc(Br)cc1 returned HTR5A inv ctr -18, MIN6 prolif -6, OPRM1-OPRD1 inv 5, HTR5A ag ctr -1, pCIP destab -8 and MOR-DOR ag -1.
CCc1cc2cc(C)c(C)cc2nc1SCC(=O)Nc1cc(C)on1 was read as HTR5A inv ctr -4, MIN6 prolif -5, OPRM1-OPRD1 inv 9, HTR5A ag ctr 2, pCIP destab 4 and MOR-DOR ag -2.
Screening C=CCOc1ccc(C2OC34CCCCC3C(C#N)(C#N)C2(C#N)C(=N)O4)cc1 (stereo unspecified) returned HTR5A inv ctr -4, MIN6 prolif 2, OPRM1-OPRD1 inv 1, HTR5A ag ctr 3, pCIP destab -7 and MOR-DOR ag 0.
Screening CN(C(=O)CSc1cc(Cl)ccc1Cl)C1CCS(=O)(=O)C1 (stereo unspecified) returned HTR5A inv ctr 2, MIN6 prolif -3, OPRM1-OPRD1 inv 11, HTR5A ag ctr 0 and MOR-DOR ag -2.
For Cc1ccc2cc(NC(=O)c3ccccc3)ccc2n1 the results were HTR5A inv ctr -34, MIN6 prolif -4, OPRM1-OPRD1 inv 0, HTR5A ag ctr 9.4*, pCIP destab -4 and MOR-DOR ag 0.
Screening Cc1ccc(N/C(=C\C(=O)c2ccccc2)C(=O)O)cc1 returned HTR5A inv ctr 7, MIN6 prolif 7.1*, OPRM1-OPRD1 inv 0, HTR5A ag ctr -3, pCIP destab -1 and MOR-DOR ag 0.
For COc1ccccc1NS(=O)(=O)c1ccc(OC)c(OC)c1 the results were HTR5A inv ctr 10, MIN6 prolif 0, OPRM1-OPRD1 inv 7, HTR5A ag ctr 10*, pCIP destab 0 and MOR-DOR ag -1.
Screening Cc1ccc(S(=O)(=O)/N=C(/Nc2cccc(O)c2)c2ccccc2)cc1 returned HTR5A inv ctr -12, MIN6 prolif 0, OPRM1-OPRD1 inv -5, HTR5A ag ctr 2, pCIP destab 5 and MOR-DOR ag 1.
Oc1ccc(Cl)cc1N=Cc1sc2ccccc2c1Cl was read as HTR5A inv ctr -8, OPRM1-OPRD1 inv -24, HTR5A ag ctr 3, pCIP destab -17 and MOR-DOR ag 5.
For CSc1ccccc1NC(=O)COC(=O)CCC(=O)c1ccc(F)cc1 the results were HTR5A inv ctr -33, MIN6 prolif -2, OPRM1-OPRD1 inv 4, HTR5A ag ctr 8.4* and MOR-DOR ag -1.
`COc1ccc(C)cc1NC(=O)NNC(=O)C1CCC(C(C)(C)C)CC1` (stereo unspecified) gave HTR5A inv ctr -37, MIN6 prolif -3, OPRM1-OPRD1 inv -32, HTR5A ag ctr 13*, pCIP destab -14 and MOR-DOR ag 6.
`COc1ccc(-n2c(Cn3c(=O)sc4ccccc43)nnc2SC)cc1` gave HTR5A inv ctr -33, MIN6 prolif -1, OPRM1-OPRD1 inv 0, HTR5A ag ctr 12*, pCIP destab -13 and MOR-DOR ag 0.
Screening COc1ccc(/C=N/NC(=O)CCOc2ccccc2C)cc1OC returned HTR5A inv ctr -39, MIN6 prolif 2, OPRM1-OPRD1 inv 2, HTR5A ag ctr 2, pCIP destab -4 and MOR-DOR ag 0.
`O=C(CSc1nc2c([nH]c3ccccc32)c(=O)n1-c1ccccc1F)NCC1CCCO1` (stereo unspecified) gave HTR5A inv ctr 60*, MIN6 prolif 2, OPRM1-OPRD1 inv 63*, HTR5A ag ctr -18, pCIP destab -12 and MOR-DOR ag -12.
Screening CCOCc1nnc(NC(=O)c2cc(OC)c(OC)cc2[N+](=O)[O-])s1 returned HTR5A inv ctr 3, MIN6 prolif 3, OPRM1-OPRD1 inv -3, HTR5A ag ctr 12*, pCIP destab -9 and MOR-DOR ag 1.
`Fc1ccc(/C=C2\CCCC3=C2Nc2ncnn2C3c2ccc(F)cc2)cc1` (stereo unspecified) gave HTR5A inv ctr -59, MIN6 prolif -6, OPRM1-OPRD1 inv -31, HTR5A ag ctr 10*, pCIP destab -3 and MOR-DOR ag 6.
Cc1ccccc1-n1c(SCC(=O)NCC2CCCO2)nc2c([nH]c3ccccc32)c1=O (stereo unspecified) was read as HTR5A inv ctr 52*, MIN6 prolif 3, OPRM1-OPRD1 inv 54*, HTR5A ag ctr -16, pCIP destab 8 and MOR-DOR ag -10.

Assay outcomes (PubChem BioAssay)
